Several values for one entry are separate records, joined by “and”; a condition that tells them apart may be missing. Identical values can stand only once. Compounds without any hit were thinned out: in the full panel of roughly 83,000, 20% have a hit.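 Cells were grown in 96-well plates and exposed to the test compound at a single concentration for 48 hours; results are reported as percent growth, with values below 10 considered active.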 Activity calls are given as the source filed them.
Columns and labels:
Experiment in all cases: NCI-60 one-dose screen, 48 h (100 = growth as untreated, 0 = no growth, -100 = all killed)
[1] = tested on: T-47D breast
[2] = tested on: BT-549 breast
[3] = tested on: MDA-MB-435 melanoma
[4] = tested on: SW-620 colon
[5] = tested on: MCF7 breast
[6] = tested on: HCT-116 colon
[7] = tested on: HCC-2998 colon
[8] = tested on: KM12 colon

Measured: growth

CCOC(=O)n1cc(-c2nonc2-c2cn(C)c3ccc(OC)cc23)c2cc(F)ccc21
inactive: [1]; 10 µM unless noted 73% | [2]; 10 µM unless noted 86.9% | [3]; 10 µM unless noted 85.7% | [4]; 10 µM unless noted 80.5% | [5]; 10 µM unless noted 77.6% | [6]; 10 µM unless noted 77.3% | [7]; 10 µM unless noted 91.9%

COc1cc2cc(NCc3ccncc3)nc(C)c2cc1OC
inactive: [1]; 10 µM unless noted 71.2% | [2]; 10 µM unless noted 77.9% | [3]; 10 µM unless noted 106% | [4]; 10 µM unless noted 107% | [5]; 10 µM unless noted 93.4% | [6]; 10 µM unless noted 93.1% | [7]; 10 µM unless noted 106%

CC[C@H](C)[C@H](NC(=O)[C@@H](N)CCC(N)=O)C(=O)N[C@@H](Cc1ccc(O)cc1)C(=O)N[C@@H](CCCCN)C(=O)N[C@@H](CCCCN)C(=O)N[C@@H](Cc1ccc(O)cc1)C(=O)N[C@@H](CCCNC(=N)N)C(=O)N[C@H](C(=O)N[C@@H](Cc1c[nH]c2ccccc12)C(=O)N[C@@H](Cc1ccc(O)cc1)C(=O)N[C@@H](CCCNC(=N)N)C(=O)N[C@@H](CCCCN)C(=O)N[C@@H](C)C(=O)N[C@@H](Cc1c[nH]c2ccccc12)C(=O)N[C@@H](CCCCN)C(=O)N[C@H](C(=O)N[C@@H](CC(C)C)C(=O)NCC(=O)N[C@@H](CCCCN)C(=O)N[C@H](C(N)=O)C(C)C)C(C)C)[C@@H](C)O
inactive: [2]; 10 µM unless noted 16.3% | [3]; 10 µM unless noted 17.9% | [4]; 10 µM unless noted 47.2% | [6]; 10 µM unless noted 28.7% | [7]; 10 µM unless noted 87.5%
active: [1]; 10 µM unless noted -47% | [5]; 10 µM unless noted -68.3%

COc1ccc(S(=O)(=O)Nc2cc(Sc3cccc4cccnc34)c(O)c3ccccc23)cc1
inactive: [2]; 10 µM unless noted 27.7% | [3]; 10 µM unless noted 16.4% | [7]; 10 µM unless noted 38.6%
active: [1]; 10 µM unless noted -30.9% | [4]; 10 µM unless noted -59.2% | [5]; 10 µM unless noted -50.5% | [6]; 10 µM unless noted -36.8%

O=C(/C=C/c1cccc(Oc2ccc(Cl)cc2)c1)c1ccccc1
active: [1]; 100 µM -72% | [2]; 100 µM -61.3% | [3]; 100 µM -84.8% | [4]; 100 µM -69.7% | [5]; 100 µM -45.3% | [6]; 100 µM -82.2% | [7]; 100 µM -97.8% | [8]; 100 µM -76.8%
inactive: [1]; 10 µM 77% | [2]; 10 µM 102% | [3]; 10 µM 94.8% | [4]; 10 µM 19.7% | [5]; 10 µM 11.5% | [6]; 10 µM 55.9% | [7]; 10 µM 107% | [8]; 10 µM 75.3%

Cn1c(=O)c2c(nc(Nc3cc(=O)[nH]c(=O)[nH]3)n2Cc2ccccc2)n(C)c1=O
active: [3]; 10 µM unless noted -73%
inactive: [1]; 10 µM unless noted 18.9% | [2]; 10 µM unless noted 98.2% | [4]; 10 µM unless noted 19.3% | [5]; 10 µM unless noted 95.5% | [6]; 10 µM unless noted 94.2% | [7]; 10 µM unless noted 107%

COc1cc(/C=C/C(=O)c2ccc(NC(=O)CSc3nnc(-c4cc(-c5ccccc5)nc5ccccc45)n3-c3ccccc3)cc2)cc(OC)c1OC
inactive: [1]; 10 µM unless noted 73% | [2]; 10 µM unless noted 90.7% | [3]; 10 µM unless noted 92.2% | [4]; 10 µM unless noted 90.5% | [5]; 10 µM unless noted 74.3% | [6]; 10 µM unless noted 79% | [7]; 10 µM unless noted 88.3%

CC(=O)/C=C/c1ccc(OCc2ccc(C(C)(C)C)cc2)cc1
active: [1]; 100 µM 5.88%
inactive: [1]; 10 µM 52.8% | [2]; 10 µM 103% | [2]; 100 µM 21.3% | [3]; 10 µM 78.4% | [3]; 100 µM 39.5% | [4]; 10 µM 72.1% | [4]; 100 µM 38.6% | [5]; 10 µM 66.6% | [5]; 100 µM 41.8% | [7]; 10 µM 92.1% | [7]; 100 µM 86.8% | [8]; 10 µM 82.9% | [8]; 100 µM 32.1%

C=C1CCC2C3(C)COC(c4ccc(NC(C)=O)cc4)OC3CCC2(C)C1C/C=C1/C(=O)OCC1O (stereo not given)
inactive: [1]; 10 µM unless noted 29.4% | [2]; 10 µM unless noted 59.8% | [3]; 10 µM unless noted 60.5% | [4]; 10 µM unless noted 77.3% | [5]; 10 µM unless noted 42.5% | [6]; 10 µM unless noted 34.1% | [7]; 10 µM unless noted 59.1%

CCCCCCCCCCCCCCCCCCn1cc(COc2ccc(C=O)cc2)nn1
inactive: [1]; 10 µM unless noted 88.6% | [2]; 10 µM unless noted 100% | [3]; 10 µM unless noted 109% | [4]; 10 µM unless noted 104% | [5]; 10 µM unless noted 92.8% | [6]; 10 µM unless noted 76.8% | [7]; 10 µM unless noted 99.8%

COc1ccc(-c2cc(-c3cc(OC)c(OC)c(OC)c3)c(C#N)c(=O)n2CCCCC(=O)O)cc1
inactive: [1]; 10 µM unless noted 72.6% | [2]; 10 µM unless noted 102% | [3]; 10 µM unless noted 80.2% | [4]; 10 µM unless noted 98% | [5]; 10 µM unless noted 93.2% | [6]; 10 µM unless noted 94.1% | [7]; 10 µM unless noted 105%

CCCN1C(=O)/C(=c2\sc3n(c2=O)C2C(NN=3)N(CC)C(=O)N2CC)c2ccccc21 (stereo not given)
active: [3]; 10 µM unless noted -21.2% | [5]; 10 µM unless noted 9.94% | [6]; 10 µM unless noted 7.6%
inactive: [1]; 10 µM unless noted 27.8% | [2]; 10 µM unless noted 20.8% | [4]; 10 µM unless noted 24.9% | [7]; 10 µM unless noted 15.5%

N#C/C(=C\c1ccccc1Cl)c1cc2ccccc2[nH]1
inactive: [1]; 10 µM unless noted 38% | [2]; 10 µM unless noted 89.1% | [3]; 10 µM unless noted 101% | [4]; 10 µM unless noted 89% | [5]; 10 µM unless noted 36% | [6]; 10 µM unless noted 87.4% | [7]; 10 µM unless noted 111%

Cc1ccc(NC(=O)c2sc3nc(C)c(C(=O)c4ccccc4)cc3c2N)cc1
inactive: [1]; 10 µM unless noted 87.7% | [2]; 10 µM unless noted 84.7% | [3]; 10 µM unless noted 39.5% | [4]; 10 µM unless noted 90.8% | [5]; 10 µM unless noted 70.9% | [6]; 10 µM unless noted 97.7% | [7]; 10 µM unless noted 106%

CC(=O)/C=C/c1ccc(N(C)Cc2ccc(C(C)(C)C)cc2)cc1
inactive: [1]; 10 µM 62.5% | [2]; 10 µM 101% | [3]; 10 µM 88.5% | [4]; 10 µM 88.5% | [5]; 10 µM 80.3% | [6]; 10 µM 79.9% | [7]; 10 µM 99.6% | [8]; 10 µM 95.5%
active: [1]; 100 µM -53.9% | [2]; 100 µM -90.8% | [3]; 100 µM -54.3% | [4]; 100 µM -53.5% | [5]; 100 µM -22.6% | [6]; 100 µM -66.2% | [7]; 100 µM -41.2% | [8]; 100 µM -45.7%

COc1cc(F)c(/C=C/c2cc(/C=C/c3cc(OC)c(OC)cc3F)n(-c3cc(F)cc(F)c3)n2)cc1OC
active: [3]; 10 µM unless noted -4.07% | [4]; 10 µM unless noted 0.82% | [5]; 10 µM unless noted 8.88%
inactive: [1]; 10 µM unless noted 64% | [2]; 10 µM unless noted 75.5% | [6]; 10 µM unless noted 100% | [7]; 10 µM unless noted 85.5%

CCN(Cc1ccccc1)c1ccc(/C=C2\COc3ccccc3C2=O)cc1
inactive: [1]; 10 µM 78.3% | [1]; 100 µM 12.3% | [2]; 10 µM 95.6% | [2]; 100 µM 16.3% | [3]; 10 µM 95.7% | [4]; 10 µM 87.4% | [4]; 100 µM 28.1% | [5]; 10 µM 81.5% | [5]; 100 µM 17.5% | [6]; 10 µM 86.1% | [6]; 100 µM 30.8% | [7]; 10 µM 102% | [7]; 100 µM 66.8% | [8]; 10 µM 98.3% | [8]; 100 µM 21.8%
active: [3]; 100 µM -44.7%

COc1cc(CNC(=O)CCCC/C=C/C(C)C)ccc1OCc1cn(-c2ccc([N+](=O)[O-])cc2)nn1
inactive: [1]; 10 µM unless noted 64% | [2]; 10 µM unless noted 80.4% | [3]; 10 µM unless noted 99.7% | [4]; 10 µM unless noted 99.8% | [5]; 10 µM unless noted 83.4% | [6]; 10 µM unless noted 77.2% | [7]; 10 µM unless noted 108%

COCCOc1cc2ncnc(N3CCN(S(=O)(=O)c4ccccc4Cl)CC3)c2cc1OCCOC
inactive: [1]; 10 µM unless noted 80.6% | [2]; 10 µM unless noted 89.5% | [3]; 10 µM unless noted 10.5% | [4]; 10 µM unless noted 79.9% | [5]; 10 µM unless noted 49.3% | [6]; 10 µM unless noted 89.7% | [7]; 10 µM unless noted 79.6%

O=C(CCCOc1ccc(Br)cc1)Nc1ncc(Cc2ccc(F)cc2)s1
active: [3]; 10 µM unless noted -27.2%
inactive: [1]; 10 µM unless noted 58% | [2]; 10 µM unless noted 82% | [4]; 10 µM unless noted 58.2% | [5]; 10 µM unless noted 23.7% | [6]; 10 µM unless noted 36.6% | [7]; 10 µM unless noted 73.9%

O=C(O)C1C2CCC1C(O)C2 (stereo not given)
inactive: [1]; 10 µM unless noted 92.3% and 97.4% | [2]; 10 µM unless noted 98.2% and 97.1% | [3]; 10 µM unless noted 106% | [4]; 10 µM unless noted 107% and 113% | [5]; 10 µM unless noted 92% and 97.8% | [6]; 10 µM unless noted 100% and 101% | [7]; 10 µM unless noted 99.9% and 101%

CN1CCCc2cc(/C=C3\SC(=S)N(C(Cc4ccc(O)cc4)C(=O)O)C3=O)ccc21 (stereo not given)
inactive: [1]; 10 µM unless noted 87.1% | [2]; 10 µM unless noted 106% | [3]; 10 µM unless noted 103% | [4]; 10 µM unless noted 102% | [5]; 10 µM unless noted 94.5% | [6]; 10 µM unless noted 106% | [7]; 10 µM unless noted 93.6%

CC[C@]12CN3CCc4c([nH]c5ccccc45)[C@@](C(=O)OC)(c4cc5c(cc4OC)N(C)[C@H]4[C@@](O)(C(=O)OC)[C@H](OC(C)=O)[C@]6(CC)C=CCN7CC[C@]54[C@@H]76)CC(C3)[C@H]1O2 (stereo not given in full)
35.1% (inactive) and -19% (active): [5]; 100 µM
inactive: [1]; 10 µM unless noted 54.8% | [4]; 10 µM unless noted 17.1% | [5]; 10 µM 15.7%
active: [2]; 10 µM unless noted -26% | [3]; 10 µM unless noted -43.8% | [6]; 10 µM unless noted 0.479% | [7]; 10 µM unless noted -14.6% | [8]; 10 µM unless noted -17.6%

COc1ccc(C(=O)/C=C/c2ccc(OCc3cccc(C(F)(F)F)c3)c(OC)c2)cc1OC
active: [2]; 100 µM -41.3% | [4]; 100 µM 6.75% | [5]; 100 µM 6.42% | [6]; 100 µM 3.91%
inactive: [1]; 10 µM 54.2% | [1]; 100 µM 11.3% | [2]; 10 µM 95.2% | [3]; 10 µM 86.3% | [3]; 100 µM 12% | [4]; 10 µM 59.1% | [5]; 10 µM 40% | [6]; 10 µM 52.3% | [7]; 10 µM 105% | [7]; 100 µM 10.8% | [8]; 10 µM 72.5% | [8]; 100 µM 12.4%

Nc1nc(Nc2cccnc2)sc1C(=O)c1ccccc1F
active: [5]; 10 µM unless noted 9.37% | [6]; 10 µM unless noted 3.8%
inactive: [1]; 10 µM unless noted 33% | [2]; 10 µM unless noted 12.2% | [3]; 10 µM unless noted 39.2% | [4]; 10 µM unless noted 34.5% | [7]; 10 µM unless noted 69.5%

— PubChem BioAssay (NCI)
